# This is part of a sample that, as a whole, favours compounds with a hit. Of some 79,000 tested, about 15% had one in any assay. Activity calls are given as the source filed them. No stated cut-off is given here; in the data, active means growth inhibition above about 70%; inactive means the rest.
# Test: NCI Yeast Anticancer Drug Screen. Data for the mlh1 rad18 strain (AID 175)
# Conditions: S. cerevisiae mlh1 rad18 strain growth inhibition; at 50.0 µM; stronger effect = higher value
# Method in brief: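 A repair-deficient yeast strain is exposed to test compound, and growth is scored relative to vehicle-treated controls.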
row,Structure (SMILES),growth inhibition
1,CCOC(=O)C1(Cc2ccc3c(c2)CCC3)Cc2cc3c(cc2C1=O)CCC3 (stereo unspecified),-2.55% (inactive)
2,COc1ccc2cc(NC(=O)N/N=C\c3ccc(Cl)cc3)ccc2c1,30.4% (inactive)
3,O=c1c(-c2ccc(O)cc2)coc2cc(O)cc(O)c12,5% (inactive)
4,C/C(=N/O)C1c2ccccc2Cc2ccccc21,-22.5% (inactive)
5,CCCCCCCCCC(=O)OCCCC(CCCOC(=O)CCCCCCCCC)OC(=O)CCCCCCCCC,-26.6% (inactive)
6,CSc1cc(=O)[nH]c(=O)[nH]1,10.8% (inactive)
